Reference: PubChem BioAssay
Records with an inconclusive call do not appear. Activity calls are given as the source filed them.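 Rule for the calls, unless noted: active = inhibition above the screen-wide mean plus 3 SD, about 51%; inactive = the rest.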

Columns and labels:
[1] = rapamycin-like changes in RPL19A-GFP expression – cell-based, S. cerevisiae, multiplex flow cytometry, primary screen (AID 1862; in the data active = percent of DMSO control GFP below about 86%;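 note: lower values mimic rapamycin by blocking the RPL19A rise seen in DMSO cells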); conditions: S. cerevisiae RPL19A-GFP strain, flow cytometry fluorescence, 3 h; at 10 µM; stronger effect = lower value
[2] = TOR pathway GLN3 branch reporter MEP2-GFP changes – S. cerevisiae, multiplex flow cytometry, primary screen (AID 1867;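 active = GFP response, as percent of the DMSO control, above the screen-wide mean plus 3 SD, about 139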;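 note: median GFP channel fluorescence of barcode-gated MEP2-GFP cells measured by flow cytometry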); conditions: S. cerevisiae MEP2-GFP strain, 3 h, at 10 µM, stronger effect = higher value, 100% means same as DMSO wells
[3] = TOR pathway RTG branch CIT2 reporter changes – S. cerevisiae, GFP fusion, multiplex flow cytometry, primary screen (AID 1870;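 active = percent response above a set limit, the screen-wide mean plus 3 SD, cut at about 130% in these data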;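 note: barcoded CIT2-GFP strain pooled with four other GFP strains with rapamycin as positive control; median GFP fluorescence per well over plate mean of DMSO wells so 100% = DMSO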); conditions: S. cerevisiae CIT2-GFP expression, 3 h, at 10 µM, stronger effect = higher value
[4] = TOR pathway LAP4-GFP level changes – S. cerevisiae, multiplex flow cytometry, primary screen (AID 1873;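 active = GFP signal, as percent of the solvent control, above the screen mean plus 3 SD, about 149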); conditions: S. cerevisiae LAP4-GFP expression, 3 h, at 10 µM, stronger effect = higher value
[5] = yeast AGP1-GFP level changes, GLN3 branch – cell-based, multiplex flow cytometry, S. cerevisiae, primary screen (AID 1887;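 active = GFP signal above the screen-wide mean plus 3 SD, that is over about 124.5% of the solvent control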;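 note: AGP1-GFP fusion strain of S. cerevisiae within a five-strain barcoded multiplex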); conditions: 3 h, at 10 µM, stronger effect = higher value
[6] = reduced mouse 2C T cell binding to pMHC/ICAM-1 vesicles – MLPCN validation set, flow cytometry, LFA-1/ICAM-1 modulator project, pilot screen (AID 2523;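 active = response below a set limit, under 55% cells CD8-positive and vesicle-bound, and CD8 cells' 90th-percentile brightness under 279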;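 for vesicle binding response: mean PE anti-B7-1 fluorescence of CD8+ cells relative to row control; 100% = QL9-loaded vesicles with DMSO vehicle in the same plate row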); conditions: 2C mouse CD8+ T cells, at 7 µM, stronger effect = lower value; double positive events: measured here: CD8+/vesicle+ event percentage
[7] = target: Integrin beta-1 (Homo sapiens) + Integrin alpha-4 (Homo sapiens) (UniProt P13612+P05556); experiment: alpha4beta1 integrin LIBS antibody binding reduction – U937 cells, HUTS-21 mAb, flow cytometry, validation set, VLA-4 allosteric modulator project, pilot screen (AID 2674;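 active = inhibition above 50%, about 3 SD of the validation set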;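 note: antibody binding induced by the VLA-4 ligand LDV present at three times its Kd; 0% = LDV ligand with antibody and no compound and 100% = antibody without LDV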); conditions: HUTS-21 LIBS mAb binding, at 6.7 µM, stronger effect = higher value, binding induced by LDV ligand
Chain of Integrin beta-1 (Homo sapiens) + Integrin alpha-4 (Homo sapiens) (P05556 whole entry, looked up): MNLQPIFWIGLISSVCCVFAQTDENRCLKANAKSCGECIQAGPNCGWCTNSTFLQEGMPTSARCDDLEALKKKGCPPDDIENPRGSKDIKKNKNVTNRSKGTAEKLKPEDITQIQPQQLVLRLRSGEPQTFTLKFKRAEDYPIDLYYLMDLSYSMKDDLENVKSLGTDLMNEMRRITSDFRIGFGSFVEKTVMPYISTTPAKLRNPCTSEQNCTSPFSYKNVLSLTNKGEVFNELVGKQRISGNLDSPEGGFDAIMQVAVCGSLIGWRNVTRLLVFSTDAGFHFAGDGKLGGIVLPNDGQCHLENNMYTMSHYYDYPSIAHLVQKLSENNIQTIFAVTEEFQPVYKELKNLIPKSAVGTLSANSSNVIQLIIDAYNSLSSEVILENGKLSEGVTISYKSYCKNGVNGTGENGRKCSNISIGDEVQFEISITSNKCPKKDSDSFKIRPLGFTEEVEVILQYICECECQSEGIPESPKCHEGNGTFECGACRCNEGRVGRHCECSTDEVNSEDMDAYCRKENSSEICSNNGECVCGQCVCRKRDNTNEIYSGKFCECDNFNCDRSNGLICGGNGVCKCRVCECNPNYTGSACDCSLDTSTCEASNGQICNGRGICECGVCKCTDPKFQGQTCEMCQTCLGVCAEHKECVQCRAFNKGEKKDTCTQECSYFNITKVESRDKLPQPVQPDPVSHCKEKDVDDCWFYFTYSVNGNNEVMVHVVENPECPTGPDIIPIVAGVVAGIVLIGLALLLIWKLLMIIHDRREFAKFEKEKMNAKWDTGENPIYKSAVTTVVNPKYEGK
Chain of Integrin beta-1 (Homo sapiens) + Integrin alpha-4 (Homo sapiens) (P13612 whole entry, looked up): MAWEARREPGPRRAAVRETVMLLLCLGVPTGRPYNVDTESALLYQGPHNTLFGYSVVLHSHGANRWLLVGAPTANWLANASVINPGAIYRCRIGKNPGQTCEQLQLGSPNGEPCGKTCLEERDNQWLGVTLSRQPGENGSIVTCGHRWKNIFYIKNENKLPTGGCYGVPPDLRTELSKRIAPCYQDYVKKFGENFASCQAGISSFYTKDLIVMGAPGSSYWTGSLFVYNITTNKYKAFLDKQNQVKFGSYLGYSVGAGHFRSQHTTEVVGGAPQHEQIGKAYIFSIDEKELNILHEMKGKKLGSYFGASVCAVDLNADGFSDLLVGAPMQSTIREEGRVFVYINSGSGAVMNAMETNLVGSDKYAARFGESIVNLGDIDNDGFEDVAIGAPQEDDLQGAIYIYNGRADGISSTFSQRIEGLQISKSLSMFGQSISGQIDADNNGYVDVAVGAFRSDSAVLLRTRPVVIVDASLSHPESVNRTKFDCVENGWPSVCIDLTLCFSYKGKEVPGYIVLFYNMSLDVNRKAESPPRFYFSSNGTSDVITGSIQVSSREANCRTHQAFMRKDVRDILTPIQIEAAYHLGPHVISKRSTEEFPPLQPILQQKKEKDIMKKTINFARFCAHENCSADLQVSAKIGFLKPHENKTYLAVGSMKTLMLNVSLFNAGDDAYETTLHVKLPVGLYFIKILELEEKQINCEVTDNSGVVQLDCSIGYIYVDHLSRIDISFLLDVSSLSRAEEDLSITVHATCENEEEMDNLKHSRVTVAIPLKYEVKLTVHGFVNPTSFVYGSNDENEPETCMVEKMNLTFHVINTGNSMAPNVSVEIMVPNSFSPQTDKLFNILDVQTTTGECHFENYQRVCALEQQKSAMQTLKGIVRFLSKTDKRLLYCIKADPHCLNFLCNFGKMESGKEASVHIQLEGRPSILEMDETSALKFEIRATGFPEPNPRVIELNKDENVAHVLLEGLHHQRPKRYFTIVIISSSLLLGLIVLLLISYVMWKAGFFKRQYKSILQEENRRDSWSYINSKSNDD

[8] = target: Beta-adrenergic receptor kinase 1 (Homo sapiens) (UniProt P25098); experiment: GRK2 binders displacing RNA aptamer, biochemical, validation, human GRK2, bead flow cytometry (AID 488806;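 active = aptamer binding inhibition above 30%, about 3 SD of noise from non-fluorescent compounds; inactive = inhibition at or below 30%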); conditions: bead-bound GRK2, FAM-aptamer displacement, at 10 µM, stronger effect = higher value
Chain of Beta-adrenergic receptor kinase 1 (Homo sapiens) (P25098 whole entry, looked up): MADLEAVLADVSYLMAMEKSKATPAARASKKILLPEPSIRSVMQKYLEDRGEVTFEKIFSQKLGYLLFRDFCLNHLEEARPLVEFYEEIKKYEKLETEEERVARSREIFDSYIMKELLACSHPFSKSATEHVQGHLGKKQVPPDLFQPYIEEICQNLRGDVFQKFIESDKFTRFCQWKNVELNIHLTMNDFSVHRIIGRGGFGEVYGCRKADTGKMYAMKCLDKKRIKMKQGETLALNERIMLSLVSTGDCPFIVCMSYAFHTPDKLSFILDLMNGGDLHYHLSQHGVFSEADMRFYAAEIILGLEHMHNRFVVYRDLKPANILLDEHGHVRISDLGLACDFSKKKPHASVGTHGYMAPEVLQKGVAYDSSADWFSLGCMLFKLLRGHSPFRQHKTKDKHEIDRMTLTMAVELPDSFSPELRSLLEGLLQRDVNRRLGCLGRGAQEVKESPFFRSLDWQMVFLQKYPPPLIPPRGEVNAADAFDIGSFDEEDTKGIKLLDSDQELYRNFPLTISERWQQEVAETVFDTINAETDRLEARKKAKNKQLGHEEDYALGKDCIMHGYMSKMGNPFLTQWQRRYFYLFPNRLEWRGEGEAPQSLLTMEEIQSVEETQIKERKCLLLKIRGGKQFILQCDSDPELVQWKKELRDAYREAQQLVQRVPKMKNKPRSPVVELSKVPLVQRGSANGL

[9] = target: Beta-2 adrenergic receptor (Homo sapiens) (UniProt P07550); experiment: agonist-induced loss of surface beta2AR – cell-based, FAP fluorogen, flow cytometry, validation set, pilot screen (AID 504459;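 active = percent response above 42, roughly 3 SD of non-fluorescent test compounds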;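 note: agonist-driven loss of surface beta2AR via internalization measured by FAP dye flow cytometry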); conditions: Am2.2-beta2AR cells, at 10 µM, stronger effect = higher value
Chain of Beta-2 adrenergic receptor (Homo sapiens) (P07550 whole entry, looked up): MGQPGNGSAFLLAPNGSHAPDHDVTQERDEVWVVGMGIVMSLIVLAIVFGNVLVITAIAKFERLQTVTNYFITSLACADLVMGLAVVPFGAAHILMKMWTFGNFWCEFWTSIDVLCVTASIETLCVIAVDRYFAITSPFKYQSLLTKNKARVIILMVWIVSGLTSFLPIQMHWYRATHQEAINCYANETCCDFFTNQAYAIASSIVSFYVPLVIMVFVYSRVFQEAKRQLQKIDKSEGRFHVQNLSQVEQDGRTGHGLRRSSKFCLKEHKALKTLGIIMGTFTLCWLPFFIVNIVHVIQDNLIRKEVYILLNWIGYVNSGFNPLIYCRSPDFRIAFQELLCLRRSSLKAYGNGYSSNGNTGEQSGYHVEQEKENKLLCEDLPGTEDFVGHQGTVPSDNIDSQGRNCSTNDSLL

[10] = target: AP-2 complex subunit beta (Homo sapiens) (UniProt P63010); experiment: beta-arrestin/AP2 interaction blockers – biochemical, validation set, GST-AP2 beads, flow cytometry, pilot screen (AID 504541;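 active = inhibition above 54%, about 3 SD of non-fluorescent compounds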;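 note: AP2 carries R879A mutation and is captured from E. coli lysate; bead-bound FITC arrestin peptide fluorescence measuring arrestin peptide binding to AP2; 0% = DMSO wells and 100% = excess unlabeled arrestin peptide control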); conditions: FITC arrestin peptide, at 10 µM, stronger effect = higher value, AP2 beta2 appendage fragment, R879A mutant
Chain of AP-2 complex subunit beta (Homo sapiens) (P63010 whole entry, looked up, the tested form may be a part, one chain of several): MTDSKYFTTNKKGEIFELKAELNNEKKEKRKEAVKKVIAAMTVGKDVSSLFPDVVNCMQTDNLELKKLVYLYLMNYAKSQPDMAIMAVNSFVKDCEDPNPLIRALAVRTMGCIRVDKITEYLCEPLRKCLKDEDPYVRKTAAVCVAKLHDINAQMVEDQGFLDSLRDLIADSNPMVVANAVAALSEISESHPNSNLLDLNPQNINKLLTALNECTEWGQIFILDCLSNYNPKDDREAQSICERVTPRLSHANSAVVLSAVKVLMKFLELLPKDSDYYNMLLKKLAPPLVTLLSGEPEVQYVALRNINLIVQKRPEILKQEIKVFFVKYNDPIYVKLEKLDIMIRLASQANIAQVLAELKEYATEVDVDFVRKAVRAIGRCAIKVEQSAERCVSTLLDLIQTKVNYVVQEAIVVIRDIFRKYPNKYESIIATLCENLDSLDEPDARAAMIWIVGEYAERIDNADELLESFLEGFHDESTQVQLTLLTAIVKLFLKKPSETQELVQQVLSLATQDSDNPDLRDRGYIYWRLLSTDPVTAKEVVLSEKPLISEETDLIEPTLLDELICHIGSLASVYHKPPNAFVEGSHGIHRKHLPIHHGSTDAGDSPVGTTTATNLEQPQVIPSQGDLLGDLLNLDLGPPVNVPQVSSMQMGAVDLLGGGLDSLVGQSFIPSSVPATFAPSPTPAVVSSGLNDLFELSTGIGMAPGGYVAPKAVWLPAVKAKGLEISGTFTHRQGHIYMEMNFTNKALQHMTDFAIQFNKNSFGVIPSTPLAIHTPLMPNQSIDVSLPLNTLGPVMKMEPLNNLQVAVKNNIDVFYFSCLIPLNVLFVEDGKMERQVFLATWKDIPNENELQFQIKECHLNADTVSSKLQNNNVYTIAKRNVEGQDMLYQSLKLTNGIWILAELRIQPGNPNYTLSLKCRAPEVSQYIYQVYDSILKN

[11] = cytosolic pH regulators acting via V-ATPase – S. cerevisiae, pHLuorin, HTS validation (AID 504600; in the data active = response above about 15%;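 note: plate controls were DMSO for no effect and reference compound for full effect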); conditions: V-ATPase proton transport, at 10 µM, stronger effect = higher value
[12] = tested on: anti-desmoglein-3 scFv antibody binding to human DSG3; experiment: blockers of pathogenic pemphigus antibody–desmoglein-3 binding – biochemical, validation compound set, bead-based, flow cytometry, pilot screen (AID 588368;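 active = binding below the plate cutoff, the plate median minus 3 SD, with a reading above zero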;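 note: signal is the median channel fluorescence of bead-bound GFP antibody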); conditions: Protein G beads, DSG3-Fc, scFv-GFP binding, at 10 µM, stronger effect = lower value
[13] = Nile Red efflux blockade in pump-expressing yeast – validation compound set, multiplex, phenotypic, pilot screen (AID 588506;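 active = efflux inhibition above 0.42, the validation set average plus 4 SD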;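 note: Nile Red retained in cells so higher fluorescence means more efflux inhibition; 0 = negative control wells and 1 = enniatin B 25 µM full block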); conditions: S. cerevisiae pump-expressing triplex, Nile Red efflux flow cytometry; at 10 µM; stronger effect = higher value; the pumps come from Candida albicans
[14] = target: ATP-binding cassette sub-family B member 6 (Homo sapiens) (UniProt Q9NP58); experiment: blockers of ABCB6-driven porphyrin uptake – K562-ABCB6 cells, flow cytometry, validation set, pilot screen (AID 588550); conditions: K562-ABCB6 porphyrin accumulation, 1 h, at 10 µM, stronger effect = higher value;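 note: 0% = DMSO wells and 100% = benzethonium chloride 70 µM positive control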
Chain of ATP-binding cassette sub-family B member 6 (Homo sapiens) (Q9NP58 whole entry, looked up): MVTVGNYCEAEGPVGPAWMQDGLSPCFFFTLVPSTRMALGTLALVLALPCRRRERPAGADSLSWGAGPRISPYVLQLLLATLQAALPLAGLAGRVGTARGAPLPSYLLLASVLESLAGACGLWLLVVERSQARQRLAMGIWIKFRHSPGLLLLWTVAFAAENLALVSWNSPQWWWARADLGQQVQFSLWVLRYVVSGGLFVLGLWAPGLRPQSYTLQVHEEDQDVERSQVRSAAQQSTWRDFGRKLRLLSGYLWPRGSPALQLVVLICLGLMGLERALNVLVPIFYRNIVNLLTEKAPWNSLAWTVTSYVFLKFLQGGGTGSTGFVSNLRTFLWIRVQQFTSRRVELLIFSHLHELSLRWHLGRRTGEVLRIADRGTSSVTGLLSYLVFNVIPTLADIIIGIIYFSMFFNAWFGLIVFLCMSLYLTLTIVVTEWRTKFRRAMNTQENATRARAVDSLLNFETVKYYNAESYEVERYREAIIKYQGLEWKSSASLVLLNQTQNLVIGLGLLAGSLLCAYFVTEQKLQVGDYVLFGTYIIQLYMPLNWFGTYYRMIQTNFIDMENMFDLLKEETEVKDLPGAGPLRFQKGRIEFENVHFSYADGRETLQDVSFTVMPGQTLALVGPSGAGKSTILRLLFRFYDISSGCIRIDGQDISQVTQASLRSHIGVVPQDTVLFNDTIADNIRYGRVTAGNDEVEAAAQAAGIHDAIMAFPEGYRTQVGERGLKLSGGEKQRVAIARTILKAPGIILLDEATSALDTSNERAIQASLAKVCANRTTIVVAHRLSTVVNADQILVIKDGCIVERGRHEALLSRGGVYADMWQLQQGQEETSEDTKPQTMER

[15] = AML differentiation inducers, ER-HoxA9 marrow cells – cell-based, GFP/MAC1 double positive, flow cytometry, validation set, primary screen (AID 588685;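 active = differentiation response of at least 50%, scaled between solvent and reference control, from cells with both markers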;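 note: compound exposure lasts four days before antibody staining and flow analysis; 0% = DMSO wells and 100% = 5 µM fulvestrant positive control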); conditions: stronger effect = higher value, normalized: vehicle 0, fulvestrant 100
[16] = calorie-restriction mimetic ROS inhibitors, yeast – validation compound set, pilot screen (AID 2706;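 active = superoxide response below 65% of plate, a cut near 3 SD across the whole screen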;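 note: yeast exposed to compound for one week at 30 degrees C before staining; 100% = mean of all compound wells on the same plate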); conditions: S. cerevisiae aging, superoxide DHE fluorescence; at 10 µM, stronger effect = lower value

Cn1cnc2c1c(=O)n(CC(O)CO)c(=O)n2C (stereo not drawn)
inactive: percent of DMSO control GFP [1] 102% | GFP response vs DMSO [2] 96.2% | percent response of DMSO control [3] 98.9% | GFP response vs DMSO [4] 98.6% | GFP response, % of DMSO [5] 96.7% | vesicle binding response [6] 59.9% | inhibition [7] 11% | aptamer binding inhibition [8] -1% | response [9] -2.93% | inhibition [10] -6.49% | response [11] -0.43% | binding (% of control) [12] 102% | efflux inhibition (fraction of control) [13] -0.04 | inhibition [14] 9% | differentiation response [15] 43.2%
62.7%: double positive events [6]

C[C@H]1C[C@H]2[C@@H]3CCC4=CC(=O)C=C[C@]4(C)[C@@]3(Cl)[C@@H](O)C[C@]2(C)[C@@]1(O)C(=O)CO
53.7%: double positive events [6]
inactive: percent of DMSO control GFP [1] 101% | GFP response vs DMSO [2] 103% | percent response of DMSO control [3] 106% | GFP response vs DMSO [4] 103% | GFP response, % of DMSO [5] 98.8% | vesicle binding response [6] 190% | inhibition [7] 4.42% | superoxide response (% of plate) [16] 85.2% | aptamer binding inhibition [8] 2% | inhibition [10] -8.65% | response [11] 4.84% | binding (% of control) [12] 96.9% | efflux inhibition (fraction of control) [13] -0.24 | inhibition [14] 6% | differentiation response [15] -9.89%

Cc1ccc(CSCC(=O)NCCCN2CCOCC2)cc1
67.8%: double positive events [6]
inactive: percent of DMSO control GFP [1] 100% | GFP response vs DMSO [2] 96.2% | percent response of DMSO control [3] 95.4% | GFP response vs DMSO [4] 92.7% | GFP response, % of DMSO [5] 96.4% | vesicle binding response [6] 243% | inhibition [7] -4.6% | aptamer binding inhibition [8] -4% | response [9] -1.57% | inhibition [10] -6.22% | response [11] 1.78% | binding (% of control) [12] 104% | efflux inhibition (fraction of control) [13] 0.33 | inhibition [14] -6% | differentiation response [15] 3.18%

Cc1cnc(C(=O)NCCc2ccc(S(=O)(=O)NC(=O)NC3CCCCC3)cc2)cn1
65%: double positive events [6]
inactive: percent of DMSO control GFP [1] 93.9% | GFP response vs DMSO [2] 93.8% | percent response of DMSO control [3] 110% | GFP response vs DMSO [4] 92.3% | GFP response, % of DMSO [5] 92.2% | vesicle binding response [6] 230% | inhibition [7] -9.57% | superoxide response (% of plate) [16] 95.2% | aptamer binding inhibition [8] 2% | inhibition [10] -11.4% | response [11] -3.18% | binding (% of control) [12] 104% | efflux inhibition (fraction of control) [13] -0.12 | inhibition [14] 4% | differentiation response [15] -3.43%

CCCC(=O)Nc1ccc(OCC(O)CNC(C)C)c(C(C)=O)c1 (stereo not drawn)
59.8%: double positive events [6]
inactive: percent of DMSO control GFP [1] 99% | GFP response vs DMSO [2] 101% | percent response of DMSO control [3] 100% | GFP response vs DMSO [4] 106% | GFP response, % of DMSO [5] 99.2% | vesicle binding response [6] 2400% | inhibition [7] -24.6% | superoxide response (% of plate) [16] 106% | aptamer binding inhibition [8] -5% | response [11] -0.74% | binding (% of control) [12] 200% | efflux inhibition (fraction of control) [13] -0.57 | inhibition [14] -3% | differentiation response [15] 11.1%

CCc1cc2c(=O)c(-c3ccc(F)cc3)c(C)oc2cc1OCC(=O)O
70.6%: double positive events [6]
inactive: percent of DMSO control GFP [1] 107% | GFP response vs DMSO [2] 98.3% | percent response of DMSO control [3] 104% | GFP response vs DMSO [4] 88.1% | GFP response, % of DMSO [5] 100% | vesicle binding response [6] 168% | inhibition [7] 6.81% | aptamer binding inhibition [8] -3% | response [9] -3.44% | inhibition [10] -6.22% | response [11] 0.76% | binding (% of control) [12] 104% | inhibition [14] -6% | differentiation response [15] 30.5%
active: efflux inhibition (fraction of control) [13] 0.43

CNC[C@H](O)c1ccc(O)c(O)c1
43.9%: double positive events [6]
inactive: percent of DMSO control GFP [1] 107% | GFP response vs DMSO [2] 95.9% | percent response of DMSO control [3] 107% | GFP response vs DMSO [4] 97.4% | GFP response, % of DMSO [5] 103% | vesicle binding response [6] 162% | inhibition [7] -25.4% | superoxide response (% of plate) [16] 108% | inhibition [10] 2.4% | response [11] 2.95% | binding (% of control) [12] 103% | efflux inhibition (fraction of control) [13] -0.24 | inhibition [14] 9% | differentiation response [15] -8.27%

CCOC(=O)[C@H](CCc1ccccc1)N[C@@H](C)C(=O)N1CCC[C@H]1C(=O)O
inactive: percent of DMSO control GFP [1] 102% | GFP response vs DMSO [2] 98.3% | percent response of DMSO control [3] 93.1% | GFP response vs DMSO [4] 98.6% | GFP response, % of DMSO [5] 96.4% | vesicle binding response [6] 171% | inhibition [7] -5.64% | aptamer binding inhibition [8] 13% | response [9] -2.62% | response [11] -5.12% | binding (% of control) [12] 95.3% | inhibition [14] 3% | differentiation response [15] 25.7%
64.3%: double positive events [6]
active: inhibition [10] 61% | efflux inhibition (fraction of control) [13] 0.46

O=C(CCCN1CCC(O)(c2ccc(Cl)cc2)CC1)c1ccc(F)cc1
62.6%: double positive events [6]
inactive: percent of DMSO control GFP [1] 101% | GFP response vs DMSO [2] 99.3% | percent response of DMSO control [3] 91.9% | GFP response vs DMSO [4] 86.8% | GFP response, % of DMSO [5] 93.7% | vesicle binding response [6] 48.6% | inhibition [7] 9.92% | aptamer binding inhibition [8] -3% | response [9] -2.5% | inhibition [10] 13.3% | response [11] -1.24% | binding (% of control) [12] 105% | efflux inhibition (fraction of control) [13] 0.27 | inhibition [14] 21% | differentiation response [15] 15.9%

C[C@@H]1C[C@H]2[C@@H]3CCC4=CC(=O)C=C[C@]4(C)[C@@]3(F)[C@@H](O)C[C@]2(C)[C@@]1(O)C(=O)COP(=O)(O)O
53.3%: double positive events [6]
inactive: percent of DMSO control GFP [1] 104% | GFP response vs DMSO [2] 98.9% | percent response of DMSO control [3] 101% | GFP response vs DMSO [4] 83.3% | GFP response, % of DMSO [5] 93% | vesicle binding response [6] 126% | inhibition [7] 20.3% | superoxide response (% of plate) [16] 106% | aptamer binding inhibition [8] 2% | inhibition [10] -3.37% | response [11] 4.69% | binding (% of control) [12] 96.9% | efflux inhibition (fraction of control) [13] -0.09 | inhibition [14] 10% | differentiation response [15] -13.1%
